What all share (assay): DAPPL (digital affinity profiling via proximity ligation, sequencing); 10 mM Tris-HCl pH 7.5, 50 mM NaCl, 1 mM DTT, 4% glycerol, room temperature, 30 min; GST-TFs on glutathione beads, 16-mer random dsDNA library, 0.1% formaldehyde crosslink after washing; high values mean tight binding
Holding throughout (conditions): protein: recombinant; tags: N-terminal GST; dsDNA, one strand shown

The target in assay [1] is T1, FLI1 (Homo sapiens, UniProt Q01543 1-452).
T1 sequence: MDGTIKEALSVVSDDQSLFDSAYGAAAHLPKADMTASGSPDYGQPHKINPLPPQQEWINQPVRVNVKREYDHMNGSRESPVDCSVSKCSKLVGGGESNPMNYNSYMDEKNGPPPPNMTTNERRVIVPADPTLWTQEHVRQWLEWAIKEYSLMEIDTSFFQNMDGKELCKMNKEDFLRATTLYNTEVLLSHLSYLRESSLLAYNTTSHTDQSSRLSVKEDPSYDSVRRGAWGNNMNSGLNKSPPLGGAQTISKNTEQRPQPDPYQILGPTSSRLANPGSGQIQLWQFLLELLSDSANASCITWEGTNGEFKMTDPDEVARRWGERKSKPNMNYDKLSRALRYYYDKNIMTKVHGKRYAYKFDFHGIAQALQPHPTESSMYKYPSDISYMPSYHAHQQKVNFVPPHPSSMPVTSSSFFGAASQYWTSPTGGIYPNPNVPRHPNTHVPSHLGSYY
An outline of the steps:
(§1)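 Human transcription factors carrying a GST fusion were produced in yeast, bound to glutathione beads, tagged with DNA barcodes and pooled together with a tag-only sample. Each pool was held with 200 nmole of a random double-stranded 16-mer DNA library in Tris/NaCl/DTT/glycerol buffer for 30 min at room temperature, then washed, crosslinked in 0.1% formaldehyde, proximity-ligated with BsaI/T4 ligase (1 h, 37 °C), PCR-amplified and sequenced on an Illumina NextSeq500. Binding signal is the read frequency of each hexamer for a given factor divided by its frequency in the tag-only sample.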

For assay [2], the target named is T2, ELK1 (Homo sapiens, UniProt P19419 1-428).
T2 sequence: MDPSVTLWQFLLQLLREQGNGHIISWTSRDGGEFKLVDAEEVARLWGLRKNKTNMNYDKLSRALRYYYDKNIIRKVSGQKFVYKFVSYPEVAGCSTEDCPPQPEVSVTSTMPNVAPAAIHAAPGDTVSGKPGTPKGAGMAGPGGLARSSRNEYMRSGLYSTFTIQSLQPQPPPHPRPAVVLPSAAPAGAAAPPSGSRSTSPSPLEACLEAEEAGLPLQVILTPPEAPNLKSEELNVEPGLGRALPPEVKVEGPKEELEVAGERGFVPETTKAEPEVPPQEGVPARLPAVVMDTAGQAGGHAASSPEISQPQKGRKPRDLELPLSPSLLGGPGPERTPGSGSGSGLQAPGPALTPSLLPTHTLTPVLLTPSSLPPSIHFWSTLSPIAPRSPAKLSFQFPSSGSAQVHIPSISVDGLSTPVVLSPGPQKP
The procedure, abridged:
as §1

The target in assay [3] is T3, GABPA (Homo sapiens, UniProt Q06546 1-454).
T3 sequence: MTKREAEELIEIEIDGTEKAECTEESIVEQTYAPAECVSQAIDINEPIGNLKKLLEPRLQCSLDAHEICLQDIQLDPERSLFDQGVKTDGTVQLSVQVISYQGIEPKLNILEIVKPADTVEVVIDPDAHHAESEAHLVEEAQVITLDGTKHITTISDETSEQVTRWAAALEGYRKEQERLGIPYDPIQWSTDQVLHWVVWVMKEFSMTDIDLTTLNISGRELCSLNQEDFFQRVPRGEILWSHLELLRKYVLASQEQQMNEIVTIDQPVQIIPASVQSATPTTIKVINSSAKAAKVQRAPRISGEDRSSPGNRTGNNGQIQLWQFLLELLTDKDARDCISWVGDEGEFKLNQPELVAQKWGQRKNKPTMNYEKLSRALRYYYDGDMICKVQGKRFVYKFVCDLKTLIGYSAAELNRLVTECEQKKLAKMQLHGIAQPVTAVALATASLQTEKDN
The procedure, abridged:
as §1

Assay [4] concerns the target T4, ERG (Homo sapiens, UniProt P11308 1-479).
T4 sequence: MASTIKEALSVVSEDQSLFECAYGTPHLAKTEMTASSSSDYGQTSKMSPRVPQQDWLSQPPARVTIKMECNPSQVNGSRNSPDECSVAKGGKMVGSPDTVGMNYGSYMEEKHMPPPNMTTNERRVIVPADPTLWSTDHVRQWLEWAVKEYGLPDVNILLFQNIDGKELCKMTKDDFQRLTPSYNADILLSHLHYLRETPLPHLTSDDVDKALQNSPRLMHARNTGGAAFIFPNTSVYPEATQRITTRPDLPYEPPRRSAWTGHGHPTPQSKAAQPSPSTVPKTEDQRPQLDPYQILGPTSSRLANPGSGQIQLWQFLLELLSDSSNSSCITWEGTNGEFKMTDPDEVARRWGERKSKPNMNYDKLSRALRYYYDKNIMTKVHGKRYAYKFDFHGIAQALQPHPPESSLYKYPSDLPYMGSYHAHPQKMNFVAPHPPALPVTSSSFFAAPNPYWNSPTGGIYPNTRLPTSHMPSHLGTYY
An outline of the steps:
as §1

Assay [5] concerns the target ELF1 (Homo sapiens, UniProt P32519 1-619). The procedure, abridged: as §1
Assay [6] addresses T5, EHF (Homo sapiens, UniProt Q9NZC4 1-300).
T5 sequence: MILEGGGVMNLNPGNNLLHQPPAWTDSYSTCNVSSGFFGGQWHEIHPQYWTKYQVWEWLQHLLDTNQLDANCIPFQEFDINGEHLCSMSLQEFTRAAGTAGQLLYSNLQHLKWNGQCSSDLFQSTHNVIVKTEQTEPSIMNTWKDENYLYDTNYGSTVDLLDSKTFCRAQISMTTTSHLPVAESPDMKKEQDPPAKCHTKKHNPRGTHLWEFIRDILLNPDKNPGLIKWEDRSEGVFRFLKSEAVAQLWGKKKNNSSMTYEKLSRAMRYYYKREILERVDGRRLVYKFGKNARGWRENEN
An outline of the steps: as §1

The target of assay [7] is SPI1 (Homo sapiens, UniProt P17947 1-270). An outline of the steps: as §1
The target of assay [8] is SPIB (Homo sapiens, UniProt Q01892 1-262). An outline of the steps:
as §1

The target in assay [9] is T6, ELK3 (Homo sapiens, UniProt P41970 1-407).
T6 sequence: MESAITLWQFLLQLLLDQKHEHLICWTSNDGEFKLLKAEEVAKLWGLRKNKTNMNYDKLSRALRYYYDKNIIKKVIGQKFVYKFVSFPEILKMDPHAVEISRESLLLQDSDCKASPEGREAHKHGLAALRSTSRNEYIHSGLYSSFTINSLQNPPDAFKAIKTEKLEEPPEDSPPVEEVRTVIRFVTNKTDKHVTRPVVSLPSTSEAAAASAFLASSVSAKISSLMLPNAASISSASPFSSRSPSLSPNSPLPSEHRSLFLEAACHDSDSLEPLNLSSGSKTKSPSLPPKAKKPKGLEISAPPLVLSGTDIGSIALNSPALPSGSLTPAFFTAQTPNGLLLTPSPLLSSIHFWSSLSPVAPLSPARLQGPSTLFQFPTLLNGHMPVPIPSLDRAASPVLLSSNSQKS
The procedure, abridged:
as §1

Chain of ELF1 (P32519 whole entry): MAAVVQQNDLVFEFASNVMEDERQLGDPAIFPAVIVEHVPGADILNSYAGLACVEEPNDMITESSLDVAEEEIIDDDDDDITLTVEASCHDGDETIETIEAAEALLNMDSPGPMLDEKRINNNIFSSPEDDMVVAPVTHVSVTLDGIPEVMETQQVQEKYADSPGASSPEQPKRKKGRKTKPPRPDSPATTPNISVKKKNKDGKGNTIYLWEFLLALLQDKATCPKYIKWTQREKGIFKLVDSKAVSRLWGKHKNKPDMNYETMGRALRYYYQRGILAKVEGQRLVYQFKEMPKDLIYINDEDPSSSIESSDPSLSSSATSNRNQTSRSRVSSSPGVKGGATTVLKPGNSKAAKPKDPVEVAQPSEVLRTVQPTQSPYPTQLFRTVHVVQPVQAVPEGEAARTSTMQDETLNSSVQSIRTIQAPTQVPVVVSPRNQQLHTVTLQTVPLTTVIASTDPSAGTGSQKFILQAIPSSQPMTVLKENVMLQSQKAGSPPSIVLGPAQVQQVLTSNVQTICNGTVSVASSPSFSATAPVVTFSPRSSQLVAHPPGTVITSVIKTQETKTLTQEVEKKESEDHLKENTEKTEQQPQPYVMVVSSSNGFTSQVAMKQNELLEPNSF
Chain of SPIB (Q01892 whole entry): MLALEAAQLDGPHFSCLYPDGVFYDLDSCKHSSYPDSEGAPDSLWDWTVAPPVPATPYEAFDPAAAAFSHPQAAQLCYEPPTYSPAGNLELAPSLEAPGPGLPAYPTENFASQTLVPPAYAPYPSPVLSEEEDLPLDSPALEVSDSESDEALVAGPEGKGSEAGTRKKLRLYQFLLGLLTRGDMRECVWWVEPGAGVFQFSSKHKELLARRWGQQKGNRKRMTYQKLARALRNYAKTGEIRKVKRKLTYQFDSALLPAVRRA

Turning to ATACAC, the binding signal is 1.18 fold enrichment (6-mer frequency, TF over GST control) in assay [1]; 1.19 fold enrichment (6-mer frequency, TF over GST control) in assay [2]; 1.25 fold enrichment (6-mer frequency, TF over GST control) in [3]; 1.25 fold enrichment (6-mer frequency, TF over GST control) in assay [4]; 1.19 fold enrichment (6-mer frequency, TF over GST control) in [5]; 1.22 fold enrichment (6-mer frequency, TF over GST control) in assay [6]. Moreover, the binding signal in [7] is 1.23 fold enrichment (6-mer frequency, TF over GST control); in assay [8], 1.23 fold enrichment (6-mer frequency, TF over GST control); in [9], 1.21 fold enrichment (6-mer frequency, TF over GST control).

Regarding TAACAT, the binding signal in [1] is 1.41 fold enrichment (6-mer frequency, TF over GST control); in [2], 1.26 fold enrichment (6-mer frequency, TF over GST control); in assay [3], 1.3 fold enrichment (6-mer frequency, TF over GST control); in assay [4], 1.36 fold enrichment (6-mer frequency, TF over GST control); in [5] it was 1.35 fold enrichment (6-mer frequency, TF over GST control); in assay [6], 1.28 fold enrichment (6-mer frequency, TF over GST control). The binding signal in assay [7] is 1.32 fold enrichment (6-mer frequency, TF over GST control); in assay [8], 1.27 fold enrichment (6-mer frequency, TF over GST control); in assay [9], 1.28 fold enrichment (6-mer frequency, TF over GST control).

As for GAATAA, the binding signal is 1.01 fold enrichment (6-mer frequency, TF over GST control) in assay [1]; 1.08 fold enrichment (6-mer frequency, TF over GST control) in assay [2]; 1.07 fold enrichment (6-mer frequency, TF over GST control) in assay [3]; 1.06 fold enrichment (6-mer frequency, TF over GST control) in [4]; 1.09 fold enrichment (6-mer frequency, TF over GST control) in assay [5]; 1.09 fold enrichment (6-mer frequency, TF over GST control) in assay [6]. The binding signal in assay [7] is 1.03 fold enrichment (6-mer frequency, TF over GST control); in assay [8], 1.11 fold enrichment (6-mer frequency, TF over GST control); in [9] it was 1.17 fold enrichment (6-mer frequency, TF over GST control).

Regarding AACCAA, the binding signal in assay [1] is 1.24 fold enrichment (6-mer frequency, TF over GST control); in [2] it was 1.22 fold enrichment (6-mer frequency, TF over GST control); in assay [3] it was 1.25 fold enrichment (6-mer frequency, TF over GST control); in assay [4] it was 1.16 fold enrichment (6-mer frequency, TF over GST control); in assay [5], 1.22 fold enrichment (6-mer frequency, TF over GST control); in [6], 1.22 fold enrichment (6-mer frequency, TF over GST control). Moreover, the binding signal was 1.19 fold enrichment (6-mer frequency, TF over GST control) in assay [7]; 1.15 fold enrichment (6-mer frequency, TF over GST control) in [8]; 1.19 fold enrichment (6-mer frequency, TF over GST control) in assay [9].

For the sequence TATTTG, the binding signal in assay [1] is 1.52 fold enrichment (6-mer frequency, TF over GST control); in assay [2], 1.41 fold enrichment (6-mer frequency, TF over GST control); in assay [3], 1.43 fold enrichment (6-mer frequency, TF over GST control); in assay [4] it was 1.47 fold enrichment (6-mer frequency, TF over GST control); in assay [5], 1.35 fold enrichment (6-mer frequency, TF over GST control); in assay [6] it was 1.45 fold enrichment (6-mer frequency, TF over GST control). Besides, the binding signal is 1.46 fold enrichment (6-mer frequency, TF over GST control) in assay [7]; 1.46 fold enrichment (6-mer frequency, TF over GST control) in assay [8]; 1.39 fold enrichment (6-mer frequency, TF over GST control) in assay [9].

Take TCTTGA: the binding signal in assay [1] is 1.33 fold enrichment (6-mer frequency, TF over GST control); in assay [2], 1.31 fold enrichment (6-mer frequency, TF over GST control); in assay [3], 1.33 fold enrichment (6-mer frequency, TF over GST control); in assay [4], 1.24 fold enrichment (6-mer frequency, TF over GST control); in assay [5], 1.3 fold enrichment (6-mer frequency, TF over GST control); in [6], 1.35 fold enrichment (6-mer frequency, TF over GST control). The binding signal was 1.25 fold enrichment (6-mer frequency, TF over GST control) in assay [7]; 1.27 fold enrichment (6-mer frequency, TF over GST control) in assay [8]; 1.29 fold enrichment (6-mer frequency, TF over GST control) in assay [9].

On to TCAATA, for which the binding signal in assay [1] is 1.21 fold enrichment (6-mer frequency, TF over GST control); in [2], 1.17 fold enrichment (6-mer frequency, TF over GST control); in assay [3], 1.24 fold enrichment (6-mer frequency, TF over GST control); in assay [4], 1.14 fold enrichment (6-mer frequency, TF over GST control); in [5], 1.17 fold enrichment (6-mer frequency, TF over GST control); in assay [6], 1.14 fold enrichment (6-mer frequency, TF over GST control). For the same sequence, the binding signal was 1.23 fold enrichment (6-mer frequency, TF over GST control) in assay [7]; 1.06 fold enrichment (6-mer frequency, TF over GST control) in assay [8]; 1.2 fold enrichment (6-mer frequency, TF over GST control) in [9].

With GTTCTG, the binding signal in assay [1] was 1.14 fold enrichment (6-mer frequency, TF over GST control); in [2], 1.21 fold enrichment (6-mer frequency, TF over GST control); in assay [3], 1.16 fold enrichment (6-mer frequency, TF over GST control); in [4], 1.16 fold enrichment (6-mer frequency, TF over GST control); in assay [5] it was 1.08 fold enrichment (6-mer frequency, TF over GST control); in assay [6] it was 1.16 fold enrichment (6-mer frequency, TF over GST control). Besides, the binding signal in [7] is 1.17 fold enrichment (6-mer frequency, TF over GST control); in [8], 1.16 fold enrichment (6-mer frequency, TF over GST control); in assay [9] it was 1.18 fold enrichment (6-mer frequency, TF over GST control).

The record behind these values is PMC7862700, “An all-to-all approach to the identification of sequence-specific readers for epigenetic DNA modifications on cytosine”.
